hNpr1 antagonist – antagonists of human natriuretic peptide receptor Npr1; P16066; HEK293 hNpr1 GloSensor cGMP, ANP-stimulated luminescence; Potency, µM (highest dose often 46.3 µM), without a hit: at the top dose activity change, negative = inhibition, most hits filed as inhibitors; 76,000 tested, 1.6% active; calls by dose curve; note: nearly all actives have a fitted effect of over 60% in size
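HEK293 cells stably expressing human Npr1 and cGMP GloSensor pGS-40F, loaded 2 h with 2% GloSensor reagent, given compound 30 min at room temperature. Luminescence read before and 20 min after 0.1 nM hNppA.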
HEK cytotox – cytotoxic compounds in HEK 293 cells; HEK 293 viability, ATP luminescence (CellTiter-Glo), 48-72 h; Potency, µM (titrated, usually from 115 µM), for inactives: top-dose activity change, negative = cytotoxicity, hits mostly inhibitors; 94,000 tested, 6.6% active; note: nearly all actives have a fitted effect of over 60% in size
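Viability of HEK 293 cells, plated at 250 cells/well, was judged by cellular ATP after compound treatment for 48 or 72 hr. Luminescence was imaged 10 min after CellTiter-Glo addition at room temperature.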
FLuc inh – blocks purified firefly luciferase enzyme activity; P08659; purified P. pyralis luciferase, luminescence, biochemical; Potency, µM (titrated, usually from 115 µM), hits mostly inhibitors; 76,000 tested, 2.5% active; AID 1347043; note: nearly all actives have a fitted effect of over 65% in size
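Purified 10nM P. pyralis luciferase with 10uM D-luciferin and 10uM ATP in 50mM Tris acetate pH 7.5, 10mM Mg acetate, 0.01% Tween-20, 0.05% BSA. qHTS titration; luminescence read by CCD imager.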
NIH3T3 tox – cytotoxic compounds in NIH 3T3 cells. 94,000 tested, 4.3% active. NIH 3T3 viability, CellTiter-Glo ATP luminescence, 48-72 h. Potency, µM (doses to about 96.7 µM), for inactives: at the highest dose activity change, negative = cytotoxicity, most hits filed as inhibitors; note: nearly all actives have a fitted effect of over 55% in size
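Viability of NIH 3T3 cells after 48 or 72 hr compound treatment at 37 °C was assessed by CellTiter-Glo, with luminescence imaged following a 10 min room-temperature step.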
GPT2 inhibitor – inhibitors of human GPT2 alanine aminotransferase. Recombinant GPT2, coupled pyruvate oxidase/HRP Amplex Red fluorescence. Potency, µM (series often up to 57.7 µM), for the others: at the highest dose activity change, negative = inhibition, hits mostly inhibitors. 100,000 tested, 0.25% active; note: nearly all actives have a fitted effect of over 60% in size
Target sequence (Q8TD30 whole entry, looked up): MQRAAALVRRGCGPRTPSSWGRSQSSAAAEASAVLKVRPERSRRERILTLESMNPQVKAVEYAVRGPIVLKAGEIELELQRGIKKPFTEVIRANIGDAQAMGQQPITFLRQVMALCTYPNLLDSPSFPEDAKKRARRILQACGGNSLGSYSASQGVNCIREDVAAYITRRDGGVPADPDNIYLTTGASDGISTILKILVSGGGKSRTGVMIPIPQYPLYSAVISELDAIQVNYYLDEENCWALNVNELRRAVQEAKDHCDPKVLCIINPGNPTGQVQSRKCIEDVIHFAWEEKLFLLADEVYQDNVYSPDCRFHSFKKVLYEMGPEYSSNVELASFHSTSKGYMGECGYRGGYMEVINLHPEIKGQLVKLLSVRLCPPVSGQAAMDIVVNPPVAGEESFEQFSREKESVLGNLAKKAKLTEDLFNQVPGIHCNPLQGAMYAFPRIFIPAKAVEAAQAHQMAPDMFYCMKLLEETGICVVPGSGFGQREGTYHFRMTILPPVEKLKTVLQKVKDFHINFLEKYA
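Inhibition is scored from Amplex Red fluorescence generated when pyruvate oxidase and HRP act on pyruvate released by GPT2. Reactions contain 10ng/uL enzyme, 250uM a-KG and 2mM L-alanine and run 30 min at room temperature.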
Active calls of the source: *; i = inactive; ? = inconclusive; . = not tested or not shown; [ ] = dose if it differs, or a comment. Sampled rows, rich in hits. Any-hit rate of the full collection: about 10%. Unless noted, calls come from the whole dose curve; as a rule, active = well fitted curve in the direction sought with a large enough effect; inconclusive = small, poorly fitted or top-dose-only effect, or another doubt; inactive = no such curve, though single readings can be large; an effect the other way counts as inactive or inconclusive. % is set by controls: 0 for no effect and ±100 for the full control effect; potency is the fitted concentration of half-maximal effect.

SMILES | hNpr1 antagonist | HEK cytotox | FLuc inh | NIH3T3 tox | GPT2 inhibitor
CN1CCN(C(=O)Cc2c[nH]c3ncc(-c4cccc(F)c4)cc23)CC1 | 3%[70.6 µM] | -18%[172 µM] | i | ? | 0%[88.5 µM]
CS(=O)(=O)NC[C@H]1C[C@@H]2CCN1C[C@@H]2CN1CCc2ccccc2C1 | 8%[70.6 µM] | -21%[172 µM] | i | -22%[174 µM] | 2%[88.5 µM]
O=C(CCc1nc2ccccc2[nH]1)N1[C@H]2CC[C@@H]1c1cnc(-c3ccc(F)cc3)nc1C2 | -2% | -28% | i | -13% | -7%
CN1CCN(C(=O)Cc2c[nH]c3ncc(-c4ccc(F)c(Cl)c4)cc23)CC1 | -16%[70.6 µM] | 79µM* | i | 28µM* | 1%[88.5 µM]
CCOC(=O)[C@H]1CN(C(=O)c2ccc3c(c2)OCO3)[C@]2(C)C(=O)N(C)c3ccccc3[C@H]12 | . | ? | . | -19% | .
COc1cc2c(cc1-c1cccnc1OC)NC(=O)C21CCN(C(C)=O)CC1 | -7%[70.6 µM] | -31%[172 µM] | i | ? | i
Cn1nc(-c2ccccc2)cc1[C@H]1CN2CC[C@H]1C[C@@H]2CNC(=O)c1cccs1 | 3%[70.6 µM] | ? | i | ? | 1%[88.5 µM]
C#C[C@H]1CN2CC[C@H]1C[C@@H]2CNCc1cccc(Cl)c1 | -5%[70.6 µM] | 126µM* | i | ? | -3%[88.5 µM]
COc1ccccc1-c1cc([C@H]2CN3CC[C@H]2C[C@@H]3COC(=O)Nc2ccc(C(C)C)cc2)n(C)n1 | -1% | 28µM* | i | 22µM* | 3%
O=C(c1ccco1)N1[C@H]2CC[C@@H]1c1cnc(-c3ccc(F)cc3)nc1C2 | ? | 45µM* | i | -26% | i
COc1cc2c(cc1OC1CCCC1)NC(=O)C21CCN(Cc2nccn2C)CC1 | 6%[70.6 µM] | ? | i | -14%[138 µM] | -13%[88.5 µM]
CCOC(=O)CCNC(=O)N1[C@H]2CC[C@@H]1c1cnc(C)nc1C2 | 3% | -12% | i | 2% | i
COc1ccc(-c2cc([C@H]3CN4CC[C@H]3C[C@@H]4CNC(=O)c3ccc(N(C)C)cc3)n(C)n2)cc1 | 1% | 22µM* | i | ? | i
CCOC(=O)[C@H]1CN(C(=O)NC2CCCC2)[C@]2(C)C(=O)N(C)c3ccccc3[C@H]12 | . | ? | . | -27%[46.1 µM] | -4%[27.3 µM]
CCOP(=O)(OCC)Oc1ccc2c(C)cc(=O)oc2c1 | . | . | . | . | 3%
CC[C@H]1CN2CC[C@H]1C[C@@H]2CNC(=O)c1ccc2ccccc2c1 | -12%[70.6 µM] | ? | i | ? | 4%[88.5 µM]
COC(=O)[C@]12CCCC(C)(C)C1CCc1cc(C(C)C)c(O)c(O)c12 (stereo partly specified) | . | . | . | . | -28%[27.3 µM]
CC(=O)c1ccc(NC(=O)NC[C@H]2C[C@@H]3CCN2C[C@@H]3c2cc(-c3cccs3)nc(C)n2)cc1 | -2% | 89µM* | i | ? | -2%
CC(C)CC(=O)N1CCC2(CC1)c1nccn1-c1ccccc1CN2C | 7% | -1% | i | -9% | i
Cc1ccccc1-c1ccc2n(c1=O)C[C@H]1C[C@@H]2CN(C(=O)CCC(=O)O)C1 | 3%[70.6 µM] | -9%[172 µM] | i | 1%[174 µM] | ?
Cc1ncc2c(n1)C[C@@H]1CC[C@H]2N1C(=O)Nc1ccc2c(c1)OCCO2 | 5% | i | 32µM* | 4% | i
CN1CCN(C(=O)Cc2c[nH]c3ncc(-c4ccccc4Oc4ccccc4)cc23)CC1 | ? | 79µM* | i | ? | -1%[88.5 µM]
CCNC(=O)NC[C@H]1C[C@@H]2CCN1C[C@@H]2c1cc(-c2ccc3ccccc3c2)nn1C | 2%[70.6 µM] | 40µM* | i | 32µM* | i
CN1CCN(C(=O)Cc2c[nH]c3ncc(-c4cccc(Cl)c4)cc23)CC1 | -23%[70.6 µM] | 89µM* | i | 50µM* | ?
C[C@@H]1CCC2[C@@H](C)C(=O)OC3O[C@@]4(C)CCC1[C@]32OO4 (stereo partly specified) | . | . | . | . | 4%
SMILES | hNpr1 antagonist | HEK cytotox | FLuc inh | NIH3T3 tox | GPT2 inhibitor
CN1CC[C@]23c4c5ccc(O)c4O[C@H]2[C@@H](O)C=C[C@H]3[C@H]1C5 | . | . | . | . | 28µM*
COCC(=O)NC[C@H]1C[C@@H]2CCN1C[C@@H]2c1cc(C2CCCCC2)nn1C | -2%[70.6 µM] | 0%[172 µM] | i | -11%[174 µM] | -16%[88.5 µM]
O=C(NCc1ccccc1)[C@H]1CN2CCC1C[C@@H]2Cn1cc(CSc2ccccc2)nn1 (stereo partly specified) | -3% | -24% | i | -35% | -7%
CCOc1ccc(Oc2ccc(OCc3cc(F)ccc3F)cc2)c(N)c1 | . | . | . | . | i
C[C@H]1C/C=C/[C@H]2[C@@H]3O[C@]3(C)[C@@H](C)[C@H]3[C@H](Cc4ccccc4)NC(=O)[C@]32OC(=O)O/C=C/[C@@](C)(O)C1=O | . | . | . | . | i
COc1ccc(CN(Cc2ccc(OC)cc2)C[C@H]2C[C@@H]3CCN2C[C@@H]3c2cc(C3CCCC3)nn2C)cc1 | 2% | 25µM* | i | 20µM* | 0%
COc1ncc(-c2cc3c(cc2OC)C2(CCN(C(C)=O)CC2)C(=O)N3)cn1 | 3%[70.6 µM] | -9%[172 µM] | i | 45µM* | -16%[88.5 µM]
Cc1ccc(C(=O)NC[C@H]2C[C@@H]3CCN2C[C@@H]3c2cc(-c3cccs3)nc(C)n2)cc1 | -20%[70.6 µM] | ? | i | 28µM* | i
COc1ccccc1-c1cc([C@H]2CN3CC[C@H]2C[C@@H]3COC(=O)Nc2ccccc2)n(C)n1 | -2% | ? | i | ? | i
O=S(=O)(NC[C@H]1C[C@@H]2CCN1C[C@@H]2CN1CCc2ccccc21)c1ccccc1 | -14%[70.6 µM] | 56µM* | i | 56µM* | ?
COc1ccccc1-c1cc([C@H]2CN3CC[C@H]2C[C@@H]3COC(=O)Nc2ccc(C(C)(C)C)cc2)n(C)n1 | -2% | 25µM* | i | 22µM* | -2%
CC(=O)N1C[C@@H]2C[C@H](C1)c1ccc(NC(=O)Nc3ccccc3)c(=O)n1C2 | 7%[70.6 µM] | i | i | i | -17%[88.5 µM]
COc1cc2c(cc1OC1CCCC1)NC(=O)C21CCN(c2nc(C)cc(C)n2)CC1 | -8%[70.6 µM] | 89µM* | i | ? | -23%[88.5 µM]
Cn1nc(C2CCCCC2)cc1[C@H]1CN2CC[C@H]1C[C@@H]2CNC(=O)Nc1ccccc1 | 3%[70.6 µM] | 32µM* | i | 28µM* | -7%[88.5 µM]
Cc1cc(C)n(CCC(=O)N2[C@H]3CC[C@@H]2c2cnc(-c4ccc(F)cc4)nc2C3)n1 | 8% | -3% | i | -9% | -2%
COc1cc2c(cc1OCc1ccncc1)NC(=O)C21CCN(C(=O)c2cccnc2)CC1 | 1% | 4% | i | 35µM* | 5%
Cc1nc(-c2ccccc2Br)cc([C@H]2CN3CC[C@H]2C[C@@H]3CNC(=O)Nc2cccc(C#N)c2)n1 | -5% | 22µM* | i | 28µM* | -10%
COc1cc2c(cc1OC1CCCC1)NC(=O)C21CCN(c2cnccn2)CC1 | -16%[70.6 µM] | 89µM* | i | ? | 3%[88.5 µM]

Compound activity: PubChem, National Center for Advancing Translational Sciences (NCATS)
